In PubChem BioAssay AID1159580 (chemical genetic matrix, 2015):
Several values for one entry are separate records, joined by “and”; a condition that tells them apart may be missing. Equal entries are not always repeated. The campaign covered roughly 5,500 compounds. About 2,000 (36%) were called active. Not shown: some 18% with an inconclusive outcome. No stated cut-off is given here; in the data, active means normalized growth mostly below about 0.91 (no sharp cut-off); inconclusive means no clear call, values can overlap the other calls; inactive means mostly above about 0.92. The list shows a part of the results.

Test: chemical genetic growth profiling, strain panel (AID 1159580);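 further: tested at 20 µM; growth read once vehicle control cultures reached saturation at 30 °C; 1 = growth at the plate median or of vehicle wells; lower values mean less growth of the strain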
Settings: S. cerevisiae deletion strains, growth OD

Measured: normalized growth

COC(=O)CCC(C)[C@H]1CCC2C3C(C[C@H](O)[C@@]21C)[C@@]1(C)CC[C@@H](O)C[C@H]1C[C@H]3O (some centres undefined)
inactive: locus YAL013W, strain DEP1, active compounds read low 1.03 | locus YAL021C, strain ccr4, active compounds read low 1.01 | locus YAL026C, strain drs2, active compounds read low 0.997 | locus YAL030W, strain snc1, active compounds read low 1.01 | locus YBL061C, strain skt5, active compounds read low 1.01 | locus YBR009C, strain hhf1, active compounds read low 1 | locus YBR021W, strain FUR4, active compounds read low 0.952 | locus YBR023C, strain chs3, active compounds read low 1 | locus YBR171W, strain sec66, active compounds read low 1.01 | locus YBR229C, strain ROT2, active compounds read low 1.03 | locus YBR279W, strain paf1, active compounds read low 1.01 | locus YCL011C, strain gbp2, active compounds read low 1.02 | locus YCL016C, strain dcc1, active compounds read low 1.02 | locus YCL029C, strain bik1, active compounds read low 1.04 | locus YCL061C, strain MRC1, active compounds read low 1.02 | locus YCL069W, strain vba3, active compounds read low 1 | locus YCR088W, strain abp1, active compounds read low 1.02 | locus YDL005C, strain med2, active compounds read low 0.999 | locus YDL035C, strain GPR1, active compounds read low 1.01 | locus YDL040C, strain nat1, active compounds read low 1.01 | locus YDL074C, strain BRE1, active compounds read low 0.983 | locus YDL101C, strain DUN1, active compounds read low 1.01 | locus YDL185W, strain tfp1, active compounds read low 1.02 | locus YDL192W, strain arf1, active compounds read low 1.02 | locus YDR001C, strain nth1, active compounds read low 1.01 | locus YDR069C, strain doa4, active compounds read low 1 | locus YDR101C, strain arx1, active compounds read low 1.01 | locus YDR137W, strain rgp1, active compounds read low 1.07 | locus YDR150W, strain NUM1, active compounds read low 1.02 | locus YDR159W, strain sac3, active compounds read low 0.994 | locus YDR162C, strain NBP2, active compounds read low 1.02 | locus YDR195W, strain ref2 1 | locus YDR297W, strain sur2, active compounds read low 1.01 | locus YDR318W, strain mcm21, active compounds read low 1.01 | locus YDR334W, strain swr1, active compounds read low 1.01 | locus YDR335W, strain msn5, active compounds read low 1.01 | locus YDR388W, active compounds read low 1.02 | locus YDR392W, strain spt3, active compounds read low 0.965 | locus YDR502C, strain sam2, active compounds read low 1.02 | locus YEL003W, strain gim4, active compounds read low 1.01 | locus YEL037C, strain rad23, active compounds read low 1.01 | locus YEL061C, strain CIN8 (second series), active compounds read low 1.01 | locus YEL061C, strain CIN8, active compounds read low 1 | locus YER015W, strain faa2, active compounds read low 1.02 | locus YER016W, strain bim1, active compounds read low 1.01 | locus YER110C, active compounds read low 1.02 | locus YER111C, strain swi4, active compounds read low 1.01 | locus YER155C, strain BEM2 (second series), active compounds read low 1.02 | locus YER155C, strain BEM2, active compounds read low 1.02 | locus YER167W, strain BCK2, active compounds read low 1 | locus YFR010W, strain ubp6, active compounds read low 0.996 | locus YGL078C, strain dbp3, active compounds read low 1.02 | locus YGL086W, strain mad1, active compounds read low 1.01 | locus YGL167C, strain pmr1, active compounds read low 1.01 | locus YGL173C, strain kem1, active compounds read low 1.01 | locus YGL227W, strain vid30, active compounds read low 1.02 | locus YGL240W, strain doc1, active compounds read low 1.04 | locus YGL248W, strain PDE1, active compounds read low 1.01 | locus YGL253W, strain hxk2, active compounds read low 0.96 | locus YGR078C, strain PAC10, active compounds read low 1 | locus YGR135W, strain pre9, active compounds read low 1 | locus YGR252W, strain gcn5, active compounds read low 0.909 | locus YHR013C, strain ard1, active compounds read low 1.02 | locus YHR027C, strain rpn1, active compounds read low 1 | locus YHR030C, strain SLT2, active compounds read low 1.02 and 1.01 | locus YHR079C, strain IRE1 (second series), active compounds read low 1.03 | locus YHR079C, strain IRE1, active compounds read low 0.984 | locus YHR094C, strain hxt1, active compounds read low 1.06 | locus YHR129C, strain ARP1, active compounds read low 1.01 | locus YHR142W, strain chs7, active compounds read low 0.976 | locus YHR200W, strain rpn10, active compounds read low 1 | locus YIL066C, strain RNR3, active compounds read low 1.01 | locus YIL073C, strain SPO22, active compounds read low 1.07 | locus YIL125W, strain kgd1, active compounds read low 1.03 | locus YIR030C, strain dcg1, active compounds read low 1.03 | locus YJL092W, strain hpr5, active compounds read low 1.01 | locus YJL095W, strain BCK1 (second series), active compounds read low 1.02 | locus YJL095W, strain BCK1, active compounds read low 0.976 and 0.998 | locus YJL115W, strain asf1, active compounds read low 1.01 | locus YJL129C, strain trk1, active compounds read low 1.03 | locus YJL134W, strain LCB3, active compounds read low 1.03 | locus YJL154C, strain vps35, active compounds read low 1.02 | locus YJL164C, strain tpk1, active compounds read low 1.01 | locus YJL166W, strain qcr8, active compounds read low 1.02 | locus YJL168C, strain set2, active compounds read low 1.03 | locus YJL187C, strain SWE1 (second series), active compounds read low 1.02 | locus YJL187C, strain SWE1, active compounds read low 1.01 | locus YJR043C, strain POL32, active compounds read low 0.999 | locus YJR066W, strain TOR1, active compounds read low 0.949
